# Source: PubChem BioAssay (EPA / NIEHS)
# Records with an inconclusive call do not appear. Activity calls are given as the source filed them. Rule for the calls: active = hit-call score of the fitted dose curve at least 0.9, where 1 is the maximum; inconclusive = response in the unintended direction; inactive = score below 0.9.
# Key:
# [1] = biological target: rat CYP2A2, Cyp2a2 (gene 24895) (UniProt P15149); experiment: NVS_ADME_rCYP2A2: NovaScreen (NVS) CYP450-related Enzyme Activity (ADME) Assay for rat CYP2A2 (AID 2283116)
# Chain of rat CYP2A2, Cyp2a2 (gene 24895) (P15149 whole entry, looked up): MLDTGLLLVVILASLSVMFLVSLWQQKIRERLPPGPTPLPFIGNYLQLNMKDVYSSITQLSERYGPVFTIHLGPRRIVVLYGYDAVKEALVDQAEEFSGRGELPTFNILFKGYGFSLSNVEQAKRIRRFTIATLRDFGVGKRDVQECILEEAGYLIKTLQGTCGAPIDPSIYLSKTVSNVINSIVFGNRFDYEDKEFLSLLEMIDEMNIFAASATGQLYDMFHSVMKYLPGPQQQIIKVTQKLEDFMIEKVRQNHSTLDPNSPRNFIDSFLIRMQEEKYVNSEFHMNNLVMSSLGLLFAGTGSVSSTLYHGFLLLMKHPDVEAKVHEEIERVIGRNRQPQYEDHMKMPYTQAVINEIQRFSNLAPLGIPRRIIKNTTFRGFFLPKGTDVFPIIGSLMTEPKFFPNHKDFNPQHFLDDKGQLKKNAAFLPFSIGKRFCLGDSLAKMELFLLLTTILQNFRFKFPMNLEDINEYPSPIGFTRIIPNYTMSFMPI
# Method in brief: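 Cell-free recombinant rat CYP2A2 activity with fluorogenic substrate, fluorescence read 0.2 h after dosing. Chemicals screened at 10 uM in duplicate, hits then run in concentration-response up to 20 uM; signal loss versus acetonitrile baseline.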
# [2] = biological target: rat CYP1A2, Cyp1a2 (gene 24297) (UniProt P04799); experiment: NVS_ADME_rCYP1A2: NovaScreen (NVS) CYP450-related Enzyme Activity (ADME) Assay for rat CYP1A2 (AID 2283115)
# Chain of rat CYP1A2, Cyp1a2 (gene 24297) (P04799 whole entry, looked up): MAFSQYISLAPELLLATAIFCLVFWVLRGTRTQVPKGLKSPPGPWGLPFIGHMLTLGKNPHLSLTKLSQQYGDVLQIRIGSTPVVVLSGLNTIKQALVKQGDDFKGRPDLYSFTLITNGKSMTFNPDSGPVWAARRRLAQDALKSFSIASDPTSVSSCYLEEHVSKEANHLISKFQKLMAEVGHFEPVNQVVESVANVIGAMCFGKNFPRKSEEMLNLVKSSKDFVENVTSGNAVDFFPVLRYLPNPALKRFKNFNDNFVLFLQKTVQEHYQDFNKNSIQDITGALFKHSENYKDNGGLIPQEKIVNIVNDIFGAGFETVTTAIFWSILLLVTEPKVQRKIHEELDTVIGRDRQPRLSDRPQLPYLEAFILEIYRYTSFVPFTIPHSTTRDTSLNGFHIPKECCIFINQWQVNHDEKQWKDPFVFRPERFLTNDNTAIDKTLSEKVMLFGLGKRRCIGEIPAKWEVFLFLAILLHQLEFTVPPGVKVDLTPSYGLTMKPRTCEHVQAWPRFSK
# Method in brief: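 Cell-free recombinant rat enzyme with fluorogenic substrate, read by fluorescence intensity 1 hour after dosing. Loss of signal versus acetonitrile negative control; primary screen at 10 uM in duplicate, actives followed in concentration series.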
# [3] = biological target: rat CYP2C11, Cyp2c11 (gene 29277) (UniProt P08683); experiment: NVS_ADME_rCYP2C11: NovaScreen (NVS) CYP450-related Enzyme Activity (ADME) Assay for rat CYP2C11 (AID 2283118)
# Chain of rat CYP2C11, Cyp2c11 (gene 29277) (P08683 whole entry, looked up): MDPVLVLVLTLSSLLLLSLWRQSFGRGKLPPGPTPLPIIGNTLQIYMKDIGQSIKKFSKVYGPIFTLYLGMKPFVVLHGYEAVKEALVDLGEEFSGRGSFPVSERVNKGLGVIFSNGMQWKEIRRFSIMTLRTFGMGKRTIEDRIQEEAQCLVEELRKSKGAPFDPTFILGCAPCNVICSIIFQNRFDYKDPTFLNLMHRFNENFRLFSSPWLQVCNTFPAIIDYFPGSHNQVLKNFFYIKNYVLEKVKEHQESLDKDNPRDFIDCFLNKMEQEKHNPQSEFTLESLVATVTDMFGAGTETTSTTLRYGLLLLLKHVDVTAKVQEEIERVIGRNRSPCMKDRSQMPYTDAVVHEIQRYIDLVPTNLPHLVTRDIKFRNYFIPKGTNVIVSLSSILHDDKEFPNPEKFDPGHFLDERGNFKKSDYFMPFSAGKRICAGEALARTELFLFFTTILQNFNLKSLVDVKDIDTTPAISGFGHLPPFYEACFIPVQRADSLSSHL
# Method in brief: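 Cell-free recombinant rat enzyme with fluorescent substrate; readout 0.33 h after dosing, loss of signal versus acetonitrile control. Initial duplicate single-point at 10 uM; actives rerun in concentration series.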
# [4] = biological target: rat CYP2D2, Cyp2d26 (gene 25053) (UniProt P10634); experiment: NVS_ADME_rCYP2D2: NovaScreen (NVS) CYP450-related Enzyme Activity (ADME) Assay for rat CYP2D2 (AID 2283124)
# Chain of rat CYP2D2, Cyp2d26 (gene 25053) (P10634 whole entry, looked up): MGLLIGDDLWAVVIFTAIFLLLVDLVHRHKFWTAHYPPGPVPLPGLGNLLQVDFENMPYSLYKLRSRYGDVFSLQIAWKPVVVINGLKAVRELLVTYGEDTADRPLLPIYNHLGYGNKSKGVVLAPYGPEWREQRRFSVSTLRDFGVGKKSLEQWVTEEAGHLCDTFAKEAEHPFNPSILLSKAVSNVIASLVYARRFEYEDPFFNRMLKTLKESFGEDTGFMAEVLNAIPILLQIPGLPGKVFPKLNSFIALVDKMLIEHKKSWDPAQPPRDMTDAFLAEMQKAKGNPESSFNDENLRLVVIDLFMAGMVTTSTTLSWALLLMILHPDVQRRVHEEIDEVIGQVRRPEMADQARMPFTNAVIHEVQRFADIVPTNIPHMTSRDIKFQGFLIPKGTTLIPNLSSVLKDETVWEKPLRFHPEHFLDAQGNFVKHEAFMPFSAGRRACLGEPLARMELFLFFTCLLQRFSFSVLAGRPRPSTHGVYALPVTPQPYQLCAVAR
# Method in brief: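 Recombinant rat CYP2D2 in a cell-free fluorogenic activity assay, fluorescence read 0.75 h after dosing. Primary screen in duplicate at 10 uM; actives re-run singly in concentration-response to 20 uM, relative to acetonitrile.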
# rat CYP3A1, gene 25642 = experiment: NVS_ADME_rCYP3A1: NovaScreen (NVS) CYP450-related Enzyme Activity (ADME) Assay for rat CYP3A1 (AID 2283126)
# Method in brief: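 Cell-free recombinant CYP assay with fluorescent substrate, read 0.5 h after dosing. Screened at 10 uM in duplicate, hits at up to 20 uM in concentration-response; loss of signal versus acetonitrile baseline.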
# [5] = biological target: human Beta-secretase (BACE), BACE1 (gene 23621) (UniProt P56817); experiment: NVS_ENZ_hBACE: NovaScreen (NVS) Enzymatic Assay for human Beta-secretase (BACE) (AID 2283140);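 note: hits are inhibitors that reduce fluorescent substrate signal versus DMSO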
# Chain of human Beta-secretase (BACE), BACE1 (gene 23621) (P56817 whole entry, looked up): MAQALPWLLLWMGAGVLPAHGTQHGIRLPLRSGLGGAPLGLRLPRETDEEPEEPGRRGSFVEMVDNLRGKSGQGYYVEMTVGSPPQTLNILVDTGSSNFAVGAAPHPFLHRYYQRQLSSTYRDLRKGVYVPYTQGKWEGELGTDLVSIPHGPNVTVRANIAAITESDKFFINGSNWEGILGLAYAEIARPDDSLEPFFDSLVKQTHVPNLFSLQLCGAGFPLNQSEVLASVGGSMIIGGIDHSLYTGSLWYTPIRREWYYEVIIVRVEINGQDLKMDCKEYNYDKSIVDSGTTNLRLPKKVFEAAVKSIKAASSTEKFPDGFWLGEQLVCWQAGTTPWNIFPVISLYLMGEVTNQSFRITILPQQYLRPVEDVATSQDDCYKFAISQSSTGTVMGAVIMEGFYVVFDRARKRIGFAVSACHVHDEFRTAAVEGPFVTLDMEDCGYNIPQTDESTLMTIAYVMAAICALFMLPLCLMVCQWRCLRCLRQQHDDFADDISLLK
# Method in brief: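 Cell-free fluorescence-intensity assay of recombinant BACE1 expressed in SF9 cells, read 1 hour after dosing. Loss of signal indicates reduced protease activity, fitted relative to DMSO negative control. Primary screen at 25 uM in duplicate; actives followed in concentration series.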
# Caspase-3 (Homo sapiens) = Caspase-3 (Homo sapiens) (UniProt P42574); experiment: NVS_ENZ_hCASP3: NovaScreen (NVS) Enzymatic Assay for human Caspase 3 (CASP3) (AID 2283139)
# Chain of Caspase-3 (Homo sapiens) (P42574 whole entry, looked up): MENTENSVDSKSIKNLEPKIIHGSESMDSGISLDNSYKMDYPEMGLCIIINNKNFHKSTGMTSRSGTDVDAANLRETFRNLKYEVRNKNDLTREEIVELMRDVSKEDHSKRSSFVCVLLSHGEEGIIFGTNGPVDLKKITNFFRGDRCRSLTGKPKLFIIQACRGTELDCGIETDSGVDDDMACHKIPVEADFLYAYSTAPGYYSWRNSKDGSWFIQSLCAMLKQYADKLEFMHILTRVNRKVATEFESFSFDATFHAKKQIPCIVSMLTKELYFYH
# Method in brief: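 Recombinant human caspase-3 from E. coli with a fluorogenic substrate, read by fluorescence 1 h after dosing. Primary screen in duplicate at 25 uM. Actives (for example ≥30% inhibition) rerun as concentration-response up to 50 uM.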
# [6] = biological target: human Acetylcholinesterase (AChE), ACHE (gene 43) (UniProt P22303); experiment: NVS_ENZ_hAChE: NovaScreen (NVS) Enzymatic Assay for human Acetylcholinesterase (AChE) (AID 2283129)
# Chain of human Acetylcholinesterase (AChE), ACHE (gene 43) (P22303 whole entry, looked up): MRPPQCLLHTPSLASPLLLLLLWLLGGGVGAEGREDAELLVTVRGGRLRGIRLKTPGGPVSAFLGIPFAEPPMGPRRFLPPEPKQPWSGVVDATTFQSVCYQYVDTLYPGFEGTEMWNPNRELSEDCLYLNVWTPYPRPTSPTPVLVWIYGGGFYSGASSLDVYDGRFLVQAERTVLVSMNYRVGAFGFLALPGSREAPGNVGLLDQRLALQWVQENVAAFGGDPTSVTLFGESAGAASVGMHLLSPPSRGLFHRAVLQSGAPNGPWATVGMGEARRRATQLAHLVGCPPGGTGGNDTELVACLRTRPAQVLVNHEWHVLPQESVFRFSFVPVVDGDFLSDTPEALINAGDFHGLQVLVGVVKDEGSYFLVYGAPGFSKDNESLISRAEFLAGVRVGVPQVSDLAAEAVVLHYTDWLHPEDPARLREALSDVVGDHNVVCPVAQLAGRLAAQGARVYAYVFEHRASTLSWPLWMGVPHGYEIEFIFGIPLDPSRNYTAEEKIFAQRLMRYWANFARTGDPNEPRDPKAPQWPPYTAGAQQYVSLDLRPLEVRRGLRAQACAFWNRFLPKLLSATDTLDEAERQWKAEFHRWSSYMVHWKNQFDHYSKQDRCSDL
# Method in brief: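 Cell-free colorimetric enzyme-activity assay; compounds read 0.33 hour after dosing, loss of signal vs DMSO baseline. Primary screen in duplicate at 25 uM single concentration, with active compounds retested in concentration series.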
# [7] = biological target: human Caspase 10 (CASP10), CASP10 (gene 843) (UniProt Q92851); experiment: NVS_ENZ_hCASP10: NovaScreen (NVS) Enzymatic Assay for human Caspase 10 (CASP10) (AID 2283133)
# Chain of human Caspase 10 (CASP10), CASP10 (gene 843) (Q92851 whole entry, looked up): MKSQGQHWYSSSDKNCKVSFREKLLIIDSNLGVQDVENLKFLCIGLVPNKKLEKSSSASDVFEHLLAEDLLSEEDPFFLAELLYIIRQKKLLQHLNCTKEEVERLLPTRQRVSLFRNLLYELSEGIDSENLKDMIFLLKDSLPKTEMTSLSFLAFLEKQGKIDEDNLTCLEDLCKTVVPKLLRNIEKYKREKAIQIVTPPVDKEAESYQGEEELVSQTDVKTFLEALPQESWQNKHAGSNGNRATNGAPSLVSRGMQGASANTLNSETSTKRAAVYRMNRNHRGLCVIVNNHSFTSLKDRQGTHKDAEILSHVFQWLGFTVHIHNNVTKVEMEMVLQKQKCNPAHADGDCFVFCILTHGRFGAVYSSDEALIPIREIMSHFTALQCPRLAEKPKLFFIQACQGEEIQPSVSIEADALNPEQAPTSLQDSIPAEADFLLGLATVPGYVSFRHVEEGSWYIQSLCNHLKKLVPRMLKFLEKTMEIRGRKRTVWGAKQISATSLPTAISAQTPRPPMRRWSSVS
# Method in brief: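 Recombinant human caspase-10 from E. coli, cell-free fluorogenic substrate assay read 1 h after dosing. Primary duplicate screen at 25 uM; hits (e.g. ≥30% inhibition) run singly in concentration-response up to 50 uM, normalised to DMSO.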
# [8] = biological target: human Caspase 5 (CASP5), CASP5 (gene 838) (UniProt P51878); experiment: NVS_ENZ_hCASP5: NovaScreen (NVS) Enzymatic Assay for human Caspase 5 (CASP5) (AID 2283137)
# Chain of human Caspase 5 (CASP5), CASP5 (gene 838) (P51878 whole entry, looked up): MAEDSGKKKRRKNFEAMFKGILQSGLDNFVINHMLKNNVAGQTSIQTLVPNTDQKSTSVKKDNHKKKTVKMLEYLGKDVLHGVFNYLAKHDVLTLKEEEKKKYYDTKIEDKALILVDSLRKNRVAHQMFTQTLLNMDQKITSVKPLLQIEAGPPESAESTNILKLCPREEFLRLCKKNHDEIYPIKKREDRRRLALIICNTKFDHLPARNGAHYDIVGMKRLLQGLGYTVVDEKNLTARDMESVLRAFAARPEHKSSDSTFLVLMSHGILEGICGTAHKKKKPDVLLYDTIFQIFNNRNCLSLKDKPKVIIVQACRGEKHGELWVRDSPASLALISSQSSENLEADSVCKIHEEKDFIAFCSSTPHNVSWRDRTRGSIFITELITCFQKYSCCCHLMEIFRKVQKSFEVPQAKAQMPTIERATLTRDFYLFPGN
# Method in brief: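 Recombinant E. coli-expressed human caspase 5 in a cell-free enzyme assay; fluorescence intensity read 2 hours after chemical dosing. Single-concentration duplicate screen at 25 uM, then concentration-response up to 50 uM for hits; DMSO negative control.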
# rat CYP2C6, gene 293989 = experiment: NVS_ADME_rCYP2C6: NovaScreen (NVS) CYP450-related Enzyme Activity (ADME) Assay for rat CYP2C6 (AID 2283120)
# Method in brief: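 Cell-free recombinant rat CYP2C6 with fluorogenic substrate, read by fluorescence 1 h after dosing; acetonitrile as negative control. Primary screen at 10 uM in duplicate, actives then in concentration-response up to 20 uM.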
# [9] = biological target: human AKT serine/threonine Kinase 1 (AKT1), AKT1 (gene 207) (UniProt P31749); experiment: NVS_ENZ_hAKT1: NovaScreen (NVS) Enzymatic Assay for human AKT serine/threonine Kinase 1 (AKT1) (AID 2283138)
# Chain of human AKT serine/threonine Kinase 1 (AKT1), AKT1 (gene 207) (P31749 whole entry, looked up): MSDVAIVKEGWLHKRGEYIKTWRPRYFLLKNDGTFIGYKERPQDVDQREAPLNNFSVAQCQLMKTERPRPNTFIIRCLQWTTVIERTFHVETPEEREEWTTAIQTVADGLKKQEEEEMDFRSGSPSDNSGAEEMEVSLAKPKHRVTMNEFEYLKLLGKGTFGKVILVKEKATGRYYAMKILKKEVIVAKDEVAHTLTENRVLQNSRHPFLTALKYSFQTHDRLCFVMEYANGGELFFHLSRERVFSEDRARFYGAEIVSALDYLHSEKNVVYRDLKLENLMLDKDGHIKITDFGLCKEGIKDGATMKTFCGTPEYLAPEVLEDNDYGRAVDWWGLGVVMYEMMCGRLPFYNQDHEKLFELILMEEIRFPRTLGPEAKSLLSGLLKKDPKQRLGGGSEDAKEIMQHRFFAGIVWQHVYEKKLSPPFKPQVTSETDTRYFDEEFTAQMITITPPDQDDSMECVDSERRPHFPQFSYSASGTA
# Method in brief: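 Cell-free recombinant enzyme with substrate; activity read by fluorescence intensity after electrophoretic mobility shift separating substrate from product, 1 h after dosing. Single-concentration duplicates at 25 uM, then singleton concentration-response up to 50 uM; loss of signal versus DMSO.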
smiles,measurement,setting,value
CCC(=NOC/C=C/Cl)C1=C(O)CC(C2CCOCC2)CC1=O (configuration not stated),outcome,[1],inactive
CCOP(=O)(NC(C)C)Oc1ccc(SC)c(C)c1 (configuration not stated),outcome,[2],inactive
same,AC50,[3],6.43 µM (active)
same,AC50,[4],5.06 µM (active)
same,AC50,"rat CYP3A1, gene 25642",7.98 µM (active)
C#CCC1=C(C)C(OC(=O)C2C(C=C(C)C)C2(C)C)CC1=O (configuration not stated),AC50,[1],3.46 µM (active)
same,outcome,[3],inactive
same,AC50,"rat CYP3A1, gene 25642",7.59 µM (active)
same,outcome,[5],inactive
CCOP(=S)(OCC)SCCSCC,outcome,Caspase-3 (Homo sapiens),inactive
COP(=O)(OC)SCn1c(=O)oc2cc(Cl)cnc21,AC50,"rat CYP3A1, gene 25642",9.11 µM (active)
same,AC50,[6],6.65 µM (active)
CCCCSP(=O)(SCCCC)SCCCC,outcome,[5],inactive
COP(=O)(OC)OC(Br)C(Cl)(Cl)Br (configuration not stated),AC50,[6],3.67 µM (active)
O=C(O)c1cc(Oc2ccc(C(F)(F)F)cc2Cl)ccc1[N+](=O)[O-],AC50,"rat CYP3A1, gene 25642",5.89 µM (active)
same,outcome,[7],inactive
COP(=O)(NC(C)=O)SC (configuration not stated),outcome,Caspase-3 (Homo sapiens),inactive
CC(COc1ccc(Oc2ccccc2)cc1)Oc1ccccn1 (configuration not stated),AC50,[5],37.2 µM (active)
Cc1ccn2nc(S(=O)(=O)Nc3c(F)cccc3F)nc2n1,outcome,[8],inactive
CC(C)=CC1C(C(=O)OCN2C(=O)C3=C(CCCC3)C2=O)C1(C)C (configuration not stated),AC50,[4],10 µM (active)
same,outcome,"rat CYP3A1, gene 25642",inactive
same,AC50,Caspase-3 (Homo sapiens),18.1 µM (active)
same,AC50,[5],25 µM (active)
COc1ccc(C(=CC(=O)N2CCOCC2)c2ccc(Cl)cc2)cc1OC,AC50,"rat CYP2C6, gene 293989",3.98 µM (active)
same,AC50,"rat CYP3A1, gene 25642",3.86 µM (active)
same,outcome,Caspase-3 (Homo sapiens),inactive
CCOP(=O)(SC(C)CC)N1CCSC1=O (configuration not stated),AC50,[3],3.88 µM (active)
same,AC50,"rat CYP2C6, gene 293989",5.01 µM (active)
same,AC50,"rat CYP3A1, gene 25642",6.64 µM (active)
same,outcome,[9],inactive
CNC(=O)Oc1cccc2c1OC(C)(C)O2,AC50,[6],1.36 µM (active)
CNC(=O)ON=C(C)SC,AC50,[6],25 µM (active)
